Source: PubChem BioAssay (EPA / NIEHS)
The source made the active and inactive calls. How the source made its calls: active means hit-call score of the fitted dose curve at least 0.9, where 1 is the maximum; inactive means score below 0.9.

What follows are compounds tested on Macrophage colony-stimulating factor (MCSF), CSF1 (gene 1435) (assay: BSK_LPS_MCSF: BioMAP Diversity Plus: LPS Assay for Macrophage colony-stimulating factor (MCSF) Biomarker Activity (AID 2283083)). Settings: primary human HUVEC with PBMC; actives raise or lower the signal.
Experimental: BSK_LPS is a cell-based, multiplexed-readout assay that uses umbilical vein endothelium and peripheral blood mononuclear cells, a human vascular primary cell co-culture, with measurements taken at 24 hours after chemical dosing in a 96-well plate.BSK_LPS_MCSF is an assay component measured in the BSK_LPS assay. It measures M-CSF antibody related to regulation of gene expression using ELISA technology.Data from the assay component BSK_LPS_MCSF was analyzed into 1 assay endpoint. This assay endpoint, BSK_LPS_MCSF, was analyzed with bidirectional fitting relative to DMSO as the negative control and baseline of activity. Using a type of binding reporter, gain or loss-of-signal activity can be used to understand changes in the signaling as they relate to the gene CSF1. Furthermore, this assay endpoint can be referred to as a primary readout, because this assay has produced multiple assay endpoints where this one serves a signaling function. To generalize the intended target to other relatable targets, this assay endpoint is annotated to the cytokine intended target family, where the subfamily is colony stimulating factor.
The levels of cell surface (or secreted, indicated by the prefix "s") biomarker endpoints were measured by ELISA. Overt cytotoxicity to cells in confluent adherent cultures (all systems other than the BT system) was assessed by measuring total protein levels using sulforhodamine B (SRB) staining in parallel cultures at the time of biomarker measurements, indicated as SRB endpoints. For proliferation assays for adherent cell types, individual cell types are cultured at sub-confluence and relative cell numbers quantified by SRB staining at time points optimized for each system (48 h: 3C and CASM3C systems; 72 h: BT and HDF3CGF systems; 96 h: SAg system). SRB was performed by staining cells with 0.1% SRB after fixation with 10% TCA and reading wells at 560 nm.Viability and proliferation of PBMC (T cells) was quantified by Alamar Blue reduction for the SAg and BT systems. For PBMC viability (referred to as PBMC Cytotoxicity within the assay endpoint names), cells were plated (75,000/well in a 96-well plate) and then chemical samples added for 1 h before addition of activators, SEB and TSST-1 (20 ng/mL final concentration each). Cells were incubated for 90 h. Then, Alamar Blue (20 uL/well) (Invitrogen, Cat DAL1100) was added for 6 h, and the plates were read with a fluorescence microplate reader at 546/580 nm (excitation/emission). For PBMC proliferation, cells were plated and activated as above but incubated for only 16 h prior to addition of Alamar Blue. Plates were read after 6 h.

| SMILES | outcome | AC50 |
| --- | --- | --- |
| OCCO | inactive |  |
| NC(=O)c1nc(-c2cccc(-c3cc(F)ccc3OCC(F)(F)C(F)(F)F)c2)n[nH]1 |  | 29.4 µM (active) |
| CCCOC(=O)c1cc(O)c(O)c(O)c1 | inactive |  |
| CC/C(=C(/CC)c1ccc(O)cc1)c1ccc(O)cc1 |  | 15.2 µM (active) |
| CCCCCCCCCC(=O)O | inactive |  |
| O=C(O)c1ccccc1-n1cc(C(=O)O)c(=O)c2cc(Nc3c(F)cc(F)cc3Cl)c(Cl)cc21 | inactive |  |
| O=C(O)Cn1c(=O)n(Cc2ccc(Br)cc2F)c(=O)c2ccc(Cl)cc21 | inactive |  |
| CCN(Cc1cccnc1)C(=O)c1cccc(Cl)c1[C@]1(C)C(=O)N(Cc2ccc(OC)cc2OC)c2ccc(Cl)cc21 |  | 6.54 µM (active) |
| Cc1ccc2oc(CN(Cc3ccccc3)C(=O)Nc3c(F)cc(F)cc3F)c(-c3ccc(Cl)cc3)c2c1 | inactive |  |
| O=C(Nc1ccc(Cl)cc1)Nc1ccc(Cl)c(Cl)c1 |  | 11.8 µM (active) |
| CCCCCCCC[Si](OCC)(OCC)OCC | inactive |  |
| O=CCCCC=O |  | 37.3 µM (active) |
| CCCCCCCCOC(=O)c1cc(O)c(O)c(O)c1 |  | 31.9 µM (active) |
| c1ccc2n[nH]nc2c1 | inactive |  |
| Cc1oc2c(NC(=O)c3c(Cl)cccc3Cl)cccc2c1C(C)(C)O | inactive |  |
| c1ccc(C[n+]2cccc3ccccc32)cc1 | inactive |  |
| Cc1ccc(C(C)C)cc1 | inactive |  |
| CCCCCCCCCCCO | inactive |  |
| CC[C@@H]1C[C@H](N(Cc2cc(C(F)(F)F)cc(C(F)(F)F)c2)C(C)=O)c2cc(C(F)(F)F)ccc2N1C(=O)OC(C)C | inactive |  |
| Cc1occc1C(=O)Nc1ccc(C(=O)N2CCC(F)(F)/C(=C\C(=O)N3CCC(N4CCCCC4)CC3)c3ccccc32)cc1 | inactive |  |

| SMILES | outcome | AC50 |
| --- | --- | --- |
| CC1=CC(=O)/C(=C(/C)O)C(=O)O1 | inactive |  |
| OC12N=C(c3ccccc3)SC1Cc1cc(Cl)ccc12 (stereo not given) | inactive |  |
| COc1ccc2cc(S(=O)(=O)N[C@H](CC(=O)N[C@H](Cc3ccc(CN4[C@H](C)CCC[C@@H]4C)cc3)C(=O)N(C)C(C)C)c3ccc4c(c3)OCO4)ccc2c1 |  | 19.1 µM (active) |
| CN(C[C@@H](CC[N+]12CCC(C3CCCCC3)(CC1)CC2)c1ccc(Cl)c(Cl)c1)C(=O)c1cc(C(F)(F)F)cc(C(F)(F)F)c1 |  | 23.6 µM (active) |
| O=C(O)Cc1cc(I)c(Oc2ccc(O)c(I)c2)c(I)c1 | inactive |  |
| Clc1cc(Cl)c2c(c1)N=C1CCCCCN1C2 | inactive |  |
| CCO[Si](CCCNC(N)=O)(OCC)OCC | inactive |  |
| CCOC(=O)O[C@H](C)OC(=O)c1ccc2c(c1)cc(C(=O)NC1CCN(C(C)C)CC1)n2Cc1cc(-c2ccc(Cl)s2)on1 |  | 6.43 µM (active) |
| CCCCOC(=O)CC(CC(=O)OCCCC)(OC(C)=O)C(=O)OCCCC | inactive |  |
| CC(C)(c1cc(Br)c(O)c(Br)c1)c1cc(Br)c(O)c(Br)c1 |  | 23.5 µM (active) |
| O=C1O[C@H]([C@@H](O)CO)C(O)=C1O | inactive |  |
| Cc1cc2c(cc1C(F)(F)F)N(C(=O)Nc1ccc(Oc3cccnc3C)nc1)CC2 |  | 26.8 µM (active) |
| C[C@]12CC[C@@H]3c4ccc(O)cc4CC[C@H]3[C@@H]1CC[C@H]2O |  | 8.61 µM (active) |
| Cc1cc(F)ccc1-c1cc(N2CC[C@@H](O)[C@H]2CO)ncc1N(C)C(=O)C(C)(C)c1cc(C(F)(F)F)cc(C(F)(F)F)c1 |  | 10.8 µM (active) |
| CN1C(=O)N(c2ccccc2Br)Cc2cnc(Nc3ccc4c(c3)OCC(CO)O4)nc21 (stereo not given) |  | 9.88 µM (active) |
| CC[C@H](NC(=O)c1cc(F)ccc1NS(=O)(=O)c1cccc2cccnc12)c1ccccc1 | inactive |  |
| CC(O)CC(C)(C)O (stereo not given) | inactive |  |
| O=c1[nH]sc2ccccc12 |  | 12 µM (active) |
| Cc1cccc2ccccc12 | inactive |  |
| C[C@]12CC[C@@H]3c4ccc(O)cc4CC[C@H]3[C@@H]1CCC2=O | inactive |  |
